Test results taken from PubChem BioAssay (NCATS).
A number with no mark means an inactive call. Inconclusive results are not listed. Activity calls are given as the source filed them. Unless noted, the call rests on the fitted dose curve; in most records, active means well fitted curve in either direction with a large enough effect (not every such curve was filed as active); inconclusive means small, poorly fitted or top-dose-only effect, or another doubt; inactive means flat fitted curve, though single readings scatter.

Experiments:
[1] = target: Lysosomal acid glucosylceramidase (Homo sapiens) (UniProt P04062); assay: Glucocerebrosidase-p2 (AID 348; in the data active means potency below about 10 µM; further: potency means the concentration at half of the fitted maximal effect); settings: purified GBA, blue fluorogenic substrate, 40 min
Lysosomal acid glucosylceramidase (Homo sapiens), sequence (P04062 whole entry, looked up): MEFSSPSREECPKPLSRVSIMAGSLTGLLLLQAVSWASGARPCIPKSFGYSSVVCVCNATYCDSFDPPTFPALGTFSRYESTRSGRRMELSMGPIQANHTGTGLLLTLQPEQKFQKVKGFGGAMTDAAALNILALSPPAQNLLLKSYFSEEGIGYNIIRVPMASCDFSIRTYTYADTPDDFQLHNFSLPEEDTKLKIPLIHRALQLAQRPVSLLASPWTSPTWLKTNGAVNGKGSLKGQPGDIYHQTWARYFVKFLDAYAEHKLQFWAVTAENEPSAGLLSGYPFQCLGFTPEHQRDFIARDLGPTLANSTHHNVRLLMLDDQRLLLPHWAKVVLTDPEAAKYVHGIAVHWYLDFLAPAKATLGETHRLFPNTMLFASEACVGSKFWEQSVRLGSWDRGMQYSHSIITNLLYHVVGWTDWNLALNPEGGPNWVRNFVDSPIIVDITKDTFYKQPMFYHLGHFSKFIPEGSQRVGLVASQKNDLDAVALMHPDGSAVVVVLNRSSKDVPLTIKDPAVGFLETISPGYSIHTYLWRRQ
Method in brief: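 Normal human glucocerebrosidase (0.2 nM) with blue fluorogenic substrate (80 uM final) in citrate/phosphate pH 5.9 with 10mM sodium taurocholate, 0.01% tween-20; 40 min RT, NaOH/glycine stop; fluorescence Ex 365/Em 440; AC50 from a titration from 0.6 nM upwards.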

[2] = AP1 Signaling Pathway (AID 357); settings: ME-180 AP-1-bla reporter, EGF-induced, beta-lactamase ratio, 5 h; at 7.69 µM (top of the series) unless noted;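 further: ME-180 reporter cells stimulated with EGF at its EC50 level; on the % scale 0 is the no-effect control and ±100 the full control effect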
Method in brief: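 Beta-lactamase reporter under AP-1 response element, ME-180 background. Stimulus: EC50 EGF. Compound exposure 5 h, 37 °C. Detection: CCF4, 2.5 h RT, 460/530 nm. Values: AC50 from titration.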

[3] = target: Cytochrome P450 1A2 (Homo sapiens) (UniProt P05177); assay: p450-cyp1a2 (AID 410; calls by dose curve; further: potency means the concentration at half of the fitted maximal effect;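 on activity change, negative = inhibition: -100% = full effect of reference inhibitor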); settings: recombinant CYP1A2, luciferin-ME demethylation, luminescence; series mostly up to 57 µM
Cytochrome P450 1A2 (Homo sapiens), sequence (P05177 whole entry, looked up): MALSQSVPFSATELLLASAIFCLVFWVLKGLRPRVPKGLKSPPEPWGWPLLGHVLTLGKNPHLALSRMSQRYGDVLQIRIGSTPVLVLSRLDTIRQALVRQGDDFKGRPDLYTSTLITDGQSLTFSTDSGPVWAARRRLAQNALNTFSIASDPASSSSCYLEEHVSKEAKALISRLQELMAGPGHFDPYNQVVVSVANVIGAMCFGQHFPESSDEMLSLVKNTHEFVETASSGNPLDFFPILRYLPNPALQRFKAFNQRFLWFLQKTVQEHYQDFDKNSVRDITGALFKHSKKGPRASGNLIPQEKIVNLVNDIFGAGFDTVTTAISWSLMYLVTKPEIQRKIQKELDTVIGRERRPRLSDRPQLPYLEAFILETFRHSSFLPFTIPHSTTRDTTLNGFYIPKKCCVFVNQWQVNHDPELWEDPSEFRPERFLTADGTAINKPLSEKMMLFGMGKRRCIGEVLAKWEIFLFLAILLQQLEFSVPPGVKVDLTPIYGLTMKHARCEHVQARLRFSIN
Method in brief: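 Read-out is luminescence from luciferin produced by CYP1A2 demethylation of Luciferin-ME (100uM, at Km). Detection reagent stopped the 60 min NADPH-dependent reaction; signals were normalized to 57 uM furafylline.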

[4] = NFAT Signaling Pathway (AID 444); settings: Jurkat NFAT-bla M1, carbachol, beta-lactamase ratio, 5 h; at 7.69 µM (top of the series) unless noted;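 further: carbachol stimulus at about its EC50 of 1 µM final; on the % scale 0 is the no-effect control and ±100 the full control effect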
Method in brief: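 Jurkat cells carrying an NFAT-driven β-lactamase reporter and co-transfected muscarinic M1 receptor were treated with compound plus carbachol (1 uM final, an EC50 level) for 5 h at 37 °C. CCF4 loading followed for 1 h at RT; 460/530 nm ratio gave %activity.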

[5] = Stat Signaling Pathway (AID 446); settings: ME-180 SIE beta-lactamase reporter, IL-6 stimulated, 5 h; at 7.69 µM (top of the series) unless noted;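 further: ME-180 cervical cancer cells given 40 pM IL-6 alongside compound; SIE-controlled beta-lactamase reporter measured as 460/530 nm FRET emission ratio; on the % scale 0 is the no-effect control and ±100 the full control effect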
Method in brief: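 Compound effects on IL-6-induced STAT reporter activity were measured in ME-180 cells. After overnight culture, cells were co-treated with 40 pM IL-6 for 5 hrs before beta-lactamase substrate loading at room temperature.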

[6] = target: Glucocorticoid receptor (Homo sapiens) (UniProt P04150); assay: GR-EFC Redistribution (AID 451; calls by dose curve; further: potency means the concentration at half of the fitted maximal effect); settings: CHO-K1 GR-EFC translocation, beta-gal luminescence, 2 h
Glucocorticoid receptor (Homo sapiens), sequence (P04150 whole entry, looked up, the tested form may be a part): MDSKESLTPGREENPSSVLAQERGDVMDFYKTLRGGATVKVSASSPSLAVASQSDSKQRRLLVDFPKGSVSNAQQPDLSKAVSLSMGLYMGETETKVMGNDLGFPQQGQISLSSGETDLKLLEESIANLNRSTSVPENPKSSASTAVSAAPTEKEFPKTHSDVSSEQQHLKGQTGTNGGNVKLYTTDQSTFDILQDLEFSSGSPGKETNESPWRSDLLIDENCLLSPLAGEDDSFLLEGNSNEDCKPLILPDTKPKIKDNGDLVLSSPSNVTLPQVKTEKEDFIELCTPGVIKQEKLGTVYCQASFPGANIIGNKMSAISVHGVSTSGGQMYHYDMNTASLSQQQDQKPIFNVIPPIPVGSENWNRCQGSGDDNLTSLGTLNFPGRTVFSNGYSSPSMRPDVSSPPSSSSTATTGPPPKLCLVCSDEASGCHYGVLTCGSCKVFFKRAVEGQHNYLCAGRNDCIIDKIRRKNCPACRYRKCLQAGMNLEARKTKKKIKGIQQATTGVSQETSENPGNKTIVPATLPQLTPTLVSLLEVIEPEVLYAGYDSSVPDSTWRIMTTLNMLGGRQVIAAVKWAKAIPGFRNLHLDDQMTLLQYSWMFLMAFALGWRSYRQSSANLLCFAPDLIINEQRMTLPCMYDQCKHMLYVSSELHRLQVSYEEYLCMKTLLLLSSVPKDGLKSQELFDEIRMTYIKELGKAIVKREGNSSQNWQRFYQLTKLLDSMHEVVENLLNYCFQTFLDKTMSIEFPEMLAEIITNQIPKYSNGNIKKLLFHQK
Method in brief: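 CHO-K1 cells stably expressing nuclear-localized β-gal enzyme acceptor and GR fused C-terminally to the enzyme donor fragment; ligand-driven nuclear translocation restores β-gal by complementation. Compounds titrated up to 46 uM final, 2 h at 37 °C; luminescence read.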

[7] = target: Mitogen-activated protein kinase 10 (Mus musculus) (UniProt Q61831); assay: JNK3 AlphaScreen Assay (AID 530); settings: JNK3 lysate, c-Jun phosphorylation; series mostly up to 57.1 µM;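 further: kinase came from lysate of stimulated human HepG2 cells; signal reports phosphorylation of biotinylated GST-cJun 1-79 at Ser73 with 10 µM ATP; on the % scale 0 is the no-effect control and ±100 the full control effect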
Method in brief: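 Biotinylated GST-cJun(1-79) served as substrate for JNK3 in HepG2 lysates stimulated with IL-1beta and TNF-alpha. ATP was 10 uM final, pH 7.6. Ser73 phosphorylation was quantified by AlphaScreen (680 nm excitation).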

[8] = target: 3',5'-cyclic-AMP phosphodiesterase 4B (Homo sapiens) (UniProt Q07343); assay: qHTS Assay for Inhibitors of PDE-IV (AID 607; active means well fitted activation curve with a large enough effect in the main read-out, with a control signal flat, not every such curve was filed as active; further: % of control where 0% means no effect); settings: HEK293 ACTOne CNG channel cells, membrane potential fluorescence; series mostly up to 22.9 µM
3',5'-cyclic-AMP phosphodiesterase 4B (Homo sapiens), sequence (Q07343 whole entry, looked up): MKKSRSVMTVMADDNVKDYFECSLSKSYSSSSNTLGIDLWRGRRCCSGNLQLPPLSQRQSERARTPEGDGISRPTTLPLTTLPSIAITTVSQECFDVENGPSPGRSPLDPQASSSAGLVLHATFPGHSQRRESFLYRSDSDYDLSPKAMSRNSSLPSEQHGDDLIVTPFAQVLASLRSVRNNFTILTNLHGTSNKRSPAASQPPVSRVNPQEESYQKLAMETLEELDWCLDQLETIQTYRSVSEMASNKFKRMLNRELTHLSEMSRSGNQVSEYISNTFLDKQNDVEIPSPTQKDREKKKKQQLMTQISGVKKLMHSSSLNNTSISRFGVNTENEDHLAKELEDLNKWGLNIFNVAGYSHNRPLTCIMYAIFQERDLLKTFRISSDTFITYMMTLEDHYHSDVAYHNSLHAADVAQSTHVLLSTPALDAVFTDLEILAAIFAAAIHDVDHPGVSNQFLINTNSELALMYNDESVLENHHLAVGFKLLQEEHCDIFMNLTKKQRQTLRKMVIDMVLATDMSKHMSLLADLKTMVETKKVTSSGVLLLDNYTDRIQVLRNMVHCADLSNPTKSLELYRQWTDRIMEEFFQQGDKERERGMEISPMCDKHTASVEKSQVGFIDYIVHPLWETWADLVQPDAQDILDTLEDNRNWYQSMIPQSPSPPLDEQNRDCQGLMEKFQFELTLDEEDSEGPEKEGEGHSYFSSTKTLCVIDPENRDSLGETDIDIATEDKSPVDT
Method in brief: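 ACTOne HEK293 cells carry a modified cAMP-gated CNG channel and express endogenous PDE4; plated 1000 cells/well, compounds up to 22.9 uM final. Membrane-potential dye fluorescence (ex 535/em 590) was read; parental cells received 10 uM forskolin + 100 uM RO 20-1724.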

[9] = target: Cytochrome P450 3A4 (Homo sapiens) (UniProt P08684); assay: qHTS Assay for Activators of Cytochrome P450 3A4 (AID 885; active means well fitted curve in the direction sought with a large enough effect; an effect the other way counts as inactive or inconclusive; further: nearly all actives have a fitted effect of over 65% in size); settings: recombinant CYP3A4, Luciferin-PPXE luminescence, 60 min; series mostly up to 57.1 µM
Cytochrome P450 3A4 (Homo sapiens), sequence (P08684 whole entry, looked up): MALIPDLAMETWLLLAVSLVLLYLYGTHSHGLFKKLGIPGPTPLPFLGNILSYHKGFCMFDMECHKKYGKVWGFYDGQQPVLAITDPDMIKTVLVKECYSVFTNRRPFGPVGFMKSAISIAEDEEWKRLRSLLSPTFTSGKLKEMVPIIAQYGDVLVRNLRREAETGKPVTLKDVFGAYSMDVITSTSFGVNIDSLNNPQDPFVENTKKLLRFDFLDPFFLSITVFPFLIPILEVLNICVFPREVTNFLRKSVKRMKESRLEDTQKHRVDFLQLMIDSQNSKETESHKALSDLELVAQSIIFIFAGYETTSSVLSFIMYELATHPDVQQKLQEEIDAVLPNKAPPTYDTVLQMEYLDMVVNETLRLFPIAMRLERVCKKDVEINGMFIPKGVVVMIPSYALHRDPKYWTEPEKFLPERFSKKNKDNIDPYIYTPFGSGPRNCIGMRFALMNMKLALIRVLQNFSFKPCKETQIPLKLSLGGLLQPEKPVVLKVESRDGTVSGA
Method in brief: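 CYP3A4 activity: Luciferin-PPXE O-dealkylation, 25uM substrate, 200mM KPO4, RT throughout. Read-out is luciferase luminescence; higher values reflect activation.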

[10] = target: Cytochrome P450 2D6 (Homo sapiens) (UniProt P10635); assay: qHTS Assay for Inhibitors and Substrates of Cytochrome P450 2D6 (AID 891; active means well fitted curve in the direction sought with a large enough effect; an effect the other way counts as inactive or inconclusive; further: potency means the concentration at half of the fitted maximal effect; nearly all actives have a fitted effect of over 60% in size); settings: recombinant CYP2D6, luciferin-ME EGE luminescence; series mostly up to 57.1 µM
Cytochrome P450 2D6 (Homo sapiens), sequence (P10635 whole entry, looked up): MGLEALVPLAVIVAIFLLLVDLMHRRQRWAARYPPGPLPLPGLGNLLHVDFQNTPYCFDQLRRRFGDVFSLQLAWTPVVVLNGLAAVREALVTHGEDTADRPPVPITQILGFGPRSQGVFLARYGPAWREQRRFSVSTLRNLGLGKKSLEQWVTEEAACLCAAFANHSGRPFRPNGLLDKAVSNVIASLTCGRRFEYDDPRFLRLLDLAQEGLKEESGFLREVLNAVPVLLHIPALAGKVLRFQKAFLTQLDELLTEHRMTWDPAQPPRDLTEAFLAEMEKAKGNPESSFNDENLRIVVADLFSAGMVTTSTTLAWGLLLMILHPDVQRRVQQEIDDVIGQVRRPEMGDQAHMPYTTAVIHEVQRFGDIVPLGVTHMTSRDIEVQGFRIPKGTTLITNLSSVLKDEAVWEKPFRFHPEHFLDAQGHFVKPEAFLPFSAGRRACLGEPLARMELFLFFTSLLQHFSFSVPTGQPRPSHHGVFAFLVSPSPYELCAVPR
Method in brief: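 Luminescent read-out of luciferin formed by 5 nM human CYP2D6 demethylating 30 uM Luciferin-ME EGE (Km level) over 60 min at room temperature after NADPH regeneration addition. Data normalized to full inhibition by 1.43 uM quinidine.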

[11] = Primary qHTS for small molecule stabilizers of the endoplasmic reticulum resident proteome: Secreted ER Calcium Modulated Protein (SERCaMP) assay (AID 1508630; active means well fitted curve in the direction sought with a large enough effect; an effect the other way counts as inactive or inconclusive; further: on the % scale 0 is the no-effect control and ±100 the full control effect); settings: SH-SY5Y GLuc-SERCaMP (Gaussia luciferase released on ER calcium loss) secretion, thapsigargin, luminescence; series mostly up to 38.4 µM
Method in brief: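 The SH-SY5Y reporter protocol was run at 3 concentrations up to 38.3 uM (primary) or 11 concentrations (follow-up): 16 h compound, 100 nM thapsigargin for 4 h, then extracellular luciferase luminescence.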

[12] = target: Cytochrome P450 2C9 (Homo sapiens) (UniProt P11712); assay: qHTS Assay for Inhibitors and Substrates of Cytochrome P450 2C9 (AID 883; active means well fitted curve in the direction sought with a large enough effect; an effect the other way counts as inactive or inconclusive; further: potency means the concentration at half of the fitted maximal effect; nearly all actives have a fitted effect of over 60% in size); settings: recombinant CYP2C9, luciferin-H luminescence, 60 min; series mostly up to 57.1 µM
Cytochrome P450 2C9 (Homo sapiens), sequence (P11712 whole entry, looked up): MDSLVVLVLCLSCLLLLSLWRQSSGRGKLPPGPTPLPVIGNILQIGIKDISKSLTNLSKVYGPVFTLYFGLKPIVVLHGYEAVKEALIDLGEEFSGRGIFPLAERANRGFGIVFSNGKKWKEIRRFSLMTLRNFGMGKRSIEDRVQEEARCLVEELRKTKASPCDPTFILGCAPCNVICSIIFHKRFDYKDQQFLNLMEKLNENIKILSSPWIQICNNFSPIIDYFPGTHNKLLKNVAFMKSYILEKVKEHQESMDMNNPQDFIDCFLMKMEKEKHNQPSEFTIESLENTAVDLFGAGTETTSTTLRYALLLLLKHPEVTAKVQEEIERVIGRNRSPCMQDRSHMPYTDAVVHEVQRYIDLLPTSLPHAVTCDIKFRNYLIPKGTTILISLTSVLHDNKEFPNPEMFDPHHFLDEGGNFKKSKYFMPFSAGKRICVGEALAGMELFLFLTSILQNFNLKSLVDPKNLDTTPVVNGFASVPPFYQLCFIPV
Method in brief: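 CYP2C9 deoxyluciferin hydroxylation, 37C, 60 min with NADPH regeneration; 10nM enzyme, 100uM Luciferin-H (KM). Glo detection reagent stopped reaction; luminescence normalized to sulphaphenazole (57uM) full inhibition.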

[13] = qHTS Assay for Identification of Small Molecule Agonists for Hypoxia Response Element Signaling Pathway (AID 914; active means well fitted activation curve with a large enough effect in the signal ratio, with a control signal flat, not every such curve was filed as active; the % refers to the signal ratio; further: potency means the concentration at half of the fitted maximal effect; on activation: % of control where 0% means no effect); settings: ME-180 (cervical carcinoma) HRE-bla reporter, beta-lactamase ratio, CoCl2, 17 h; activation: hits give high values
Method in brief: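 AC50 values come from titration-series %Activity, taken as the 460/530nm ratio of CCF4 fluorescence (excitation 405nm). CellSensor HRE-bla ME-180 cells were treated 17 hours at 37 C with compound plus an EC50 level of CoCl2.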

[14] = target: Glucocorticoid receptor (Homo sapiens) (UniProt P04150); assay: GR-GFP Redistribution (AID 450;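 active means compounds whose dose series gives a full or clear partial fitted curve of increased nuclear translocation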; further: potency means the concentration at half of the fitted maximal effect); settings: U2OS GR-GFP nuclear translocation, laser cytometry, 2 h
[15] = target: Cytochrome P450 3A4 (Homo sapiens) (UniProt P08684); assay: qHTS Assay for Inhibitors and Substrates of Cytochrome P450 3A4 (AID 884; active means well fitted curve in the direction sought with a large enough effect; an effect the other way counts as inactive or inconclusive; further: potency means the concentration at half of the fitted maximal effect; nearly all actives have a fitted effect of over 50% in size); settings: recombinant CYP3A4, Luciferin-PPXE luminescence; series mostly up to 57.1 µM
Method in brief: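 Luminescent readout of luciferin produced by CYP3A4 (20 nM) dealkylation of Luciferin-PPXE, 25 uM (its KM). NADPH-driven reaction ran 60 min at RT after 10 min compound preincubation; data scaled to 57 uM ketoconazole as 100% inhibition.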

[16] = target: Ubiquitin carboxyl-terminal hydrolase 1 (Homo sapiens) (UniProt O94782); assay: Inhibitors of USP1/UAF1: Pilot qHTS (AID 504865; active means well fitted curve in the direction sought with a large enough effect; an effect the other way counts as inactive or inconclusive;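 further: rhodamine fluorescence freed from ubiquitin-rhodamine substrate followed over time; top concentration of the series differs between compounds; on the % scale 0 is the no-effect control and ±100 the full control effect; nearly all actives have a fitted effect of over 35% in size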); settings: purified USP1/UAF1, Ub-rhodamine cleavage fluorescence; series mostly up to 54.9 µM
Ubiquitin carboxyl-terminal hydrolase 1 (Homo sapiens), sequence (O94782 whole entry, looked up): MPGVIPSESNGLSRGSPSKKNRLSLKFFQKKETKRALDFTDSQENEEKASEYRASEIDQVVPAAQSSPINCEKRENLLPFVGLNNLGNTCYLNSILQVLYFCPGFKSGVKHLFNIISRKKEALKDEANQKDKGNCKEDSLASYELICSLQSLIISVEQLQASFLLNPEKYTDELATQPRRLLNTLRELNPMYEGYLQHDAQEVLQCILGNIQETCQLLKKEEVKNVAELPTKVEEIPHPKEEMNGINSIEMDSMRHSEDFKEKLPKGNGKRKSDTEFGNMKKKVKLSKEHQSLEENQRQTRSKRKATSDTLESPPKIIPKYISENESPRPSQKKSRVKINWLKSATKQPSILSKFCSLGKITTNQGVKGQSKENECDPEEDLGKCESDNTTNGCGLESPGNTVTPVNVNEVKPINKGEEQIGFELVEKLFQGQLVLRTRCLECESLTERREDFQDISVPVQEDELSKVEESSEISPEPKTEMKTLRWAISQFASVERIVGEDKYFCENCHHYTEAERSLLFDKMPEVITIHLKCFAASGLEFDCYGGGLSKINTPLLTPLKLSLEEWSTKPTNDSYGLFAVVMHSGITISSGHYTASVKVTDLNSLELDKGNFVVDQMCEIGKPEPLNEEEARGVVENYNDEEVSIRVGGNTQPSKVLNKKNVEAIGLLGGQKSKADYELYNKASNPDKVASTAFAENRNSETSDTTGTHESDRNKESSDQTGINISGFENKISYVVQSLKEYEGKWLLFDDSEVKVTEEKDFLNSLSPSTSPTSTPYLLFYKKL
Method in brief: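 In 50mM HEPES pH 7.8 containing 0.5mM EDTA, 1mM TCEP, 0.1 mg/ml BSA and 0.01% Tween-20, 1nM USP1/UAF1 is exposed to compound for 15 min, then Ub-Rho (150nM final) is added and fluorescence is read over time.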

[17] = target: Cytochrome P450 2C19 (Homo sapiens) (UniProt P33261); assay: qHTS Assay for Inhibitors and Substrates of Cytochrome P450 2C19 (AID 899; active means well fitted curve in the direction sought with a large enough effect; an effect the other way counts as inactive or inconclusive; further: on the % scale 0 is the no-effect control and ±100 the full control effect; nearly all actives have a fitted effect of over 60% in size); settings: recombinant CYP2C19, luciferin-H EGE luminescence; series mostly up to 57.1 µM
Method in brief: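 In 50mM KPO4, the reaction held 5nM enzyme and KM-level (10uM) Luciferin-H EGE; it ran 60 min at 37C after NADPH regeneration and a 10 min compound preincubation. Luminescence values were scaled to 57uM ketoconazole as complete inhibition.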

[18] = Confirmation and Secondary Assay for Modulators of Hemoglobin Beta Chain Splicing at IVS2 654 locus (AID 910; active means well fitted curve in the direction sought with a large enough effect; an effect the other way counts as inactive or inconclusive;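 further: per-well total GFP intensity by laser scanning cytometry after 2-day treatment; % of control where 0% means no effect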); settings: HeLa EGFP-654 splicing reporter, GFP fluorescence, 48 h; series mostly up to 38.3 µM
Method in brief: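 HeLa cells stably carrying EGFP interrupted by mutant beta-globin IVS2-654 intron (CMV-driven) were treated with compound for 2 days at 37C; corrected splicing was scored as total peak GFP intensity per well (488 nm excitation, 500-520 nm emission).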

[19] = Confirmation and Secondary Assay for Modulators of Hemoglobin Beta Chain Splicing at IVS2 705 locus (AID 930; active means well fitted curve in the direction sought with a large enough effect; an effect the other way counts as inactive or inconclusive;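 further: HeLa cells stably expressing the EGFP-705 splicing reporter; % of control where 0% means no effect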); settings: HeLa EGFP-705 splicing reporter, GFP fluorescence, 48 h; series mostly up to 38.3 µM
Method in brief: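 Restored EGFP fluorescence after 2-day compound exposure reports splicing correction in IVS2-705 EGFP reporter HeLa cells; positive control was 500 nM splice-blocking PNA oligo. Signal measured as well total peak GFP intensity (488 nm excitation).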

SMILES	Potency [1]	activity change, negative = inhibition [2]	Potency [3]	activity change, negative = inhibition [4]	activity, negative = inhibition [5]	Potency [6]	Potency [7]	Potency [8]	Potency [9]	Potency [10]	outcome [11]	Potency [12]	activation [13]	Potency [14]	Potency [15]	Potency [16]	Potency [17]	Potency [18]	outcome [19]	Potency [13]
CC(C)NC(=O)N1CCCC2(CCN(C(=O)c3ccco3)CC2)C1	> 11.4 µM	4.82%	inactive	-9.54%	-11.2%	> 46 µM	inactive	inactive	inactive	2.51 µM (active)	inactive	–	–	–	–	–	–	–	–	–
COc1cccc(Cn2c(=O)c(-c3cccc(C#N)c3)nc3cnc(Nc4ccccc4)nc32)c1	> 11.4 µM	-3.95%	inactive	-12.1%	-14.2%	> 46 µM	inactive	inactive	inactive	–	inactive	–	–	–	–	–	–	–	–	–
O=C(c1cnccn1)N1CCC2(CC1)CN(c1ccccc1)C2	> 11.4 µM	-9.4%	inactive	14%	-6.18%	> 46 µM	–	inactive	–	–	inactive	–	–	–	–	–	–	–	–	–
O=C(c1ccco1)N1CCC[C@@]2(CCN(c3cccc(-c4ccccc4)c3)C2)C1	> 11.4 µM	-1.52%	15.8 µM (active)	-22.9%	3.03%	> 46 µM	–	–	–	–	inactive	5.01 µM (active)	–	–	–	–	–	–	–	–
COc1ccc(C(=O)N2CCC[C@@]3(CCN(C(=O)Nc4cccc(C#N)c4)C3)C2)cc1	> 11.4 µM	-11.5%	inactive	16.6%	1.52%	> 46 µM	inactive	inactive	inactive	–	inactive	–	–	–	–	–	–	–	–	–
COC(=O)N1CCC[C@@]2(CCN(c3ncccn3)C2)C1	> 11.4 µM	2.3%	inactive	11.8%	8.51%	> 46 µM	inactive	inactive	–	–	inactive	–	23.3%	–	–	–	–	–	–	–
COc1ccc(CNc2ncncc2-c2cccc(NS(C)(=O)=O)c2)c(OC)c1	> 2.29 µM	-14.5%	15.8 µM (active)	–	17.9%	> 46 µM	inactive	inactive	inactive	–	inactive	–	–	> 46 µM	0.251 µM (active)	inactive	–	–	–	–
N#Cc1cccc(NC(=O)N2CC[C@@]3(CCCN(S(=O)(=O)c4ccccc4)C3)C2)c1	> 11.4 µM	-14%	25.1 µM (active)	3.6%	-7.29%	–	inactive	–	inactive	–	inactive	–	–	–	3.16 µM (active)	–	–	–	–	–
CN1CCN(c2ncc3nc(-c4ccc(Cl)cc4)c(=O)n(CCC#N)c3n2)CC1	> 11.4 µM	130% [activator] (active)	15.8 µM (active)	214% [activator] (active)	–	> 46 µM	inactive	inactive	–	–	inactive	–	–	> 9.22 µM	–	–	inactive	–	–	–
Cc1cnc(CNc2nc(-c3ccc(C(=O)N(C)C)cc3)nc3ccccc23)cn1	> 11.4 µM	-29.1%	25.1 µM (active)	–	-7.91%	> 46 µM	inactive	inactive	inactive	–	inactive	–	–	> 46 µM	–	inactive	–	inactive	inactive	–
N#Cc1cccc(NC(=O)N2CCCC3(CCN(C(=O)c4cnccn4)CC3)C2)c1	> 11.4 µM	-1.03%	20 µM (active)	-9.23%	0.635%	> 46 µM	inactive	–	inactive	–	inactive	–	0.071%	–	–	–	–	–	–	–
Cn1cc(-c2nc3cnc(Oc4ccccc4)nc3n(CCC#N)c2=O)c2ccccc21	> 11.4 µM	5.74%	3.16 µM (active)	7.14%	–	> 46 µM	inactive	inactive	inactive	–	inactive	–	–	> 9.22 µM	–	–	–	–	–	3.16 µM (active)
COc1ccc(CNc2ncncc2-c2ccc3c(c2)OCO3)c(OC)c1	> 11.4 µM	11.1%	0.501 µM (active)	–	-6.57%	> 46 µM	inactive	–	inactive	0.794 µM (active)	inactive	–	–	> 46 µM	0.126 µM (active)	inactive	–	inactive	inactive	–
COc1ccc(Oc2ncc3nc(-c4cccs4)c(=O)n(-c4ccccc4)c3n2)cc1	> 11.4 µM	21.1%	3.16 µM (active)	8.33%	–	> 46 µM	inactive	inactive	inactive	–	inactive	–	–	> 9.22 µM	2.51 µM (active)	–	–	–	–	2.51 µM (active)
